The campaign covered roughly 13,000 compounds. About 3,200 (25%) showed an effect of 50% or more. This is one part of the list.
System: P. falciparum stage V gametocytes
Set-up: BacTiter-Glo ATP luminescence viability of purified stage V gametocytes in 384-well plates, per cent inhibition versus DMSO
Details: 48 h, 5 µM; inhibitor

| Structure (SMILES) | % Inhibition [%] |
| --- | --- |
| O=C(/C=C/c1ccc(Cl)c(Cl)c1)NCCCCCN1CCC(NC(=O)Nc2cc(F)cc(F)c2)CC1 [TCMDC-135715] | -53.24 |
| O=C(NC1CC1)c1ccc(N2CCC(COc3cccc(F)c3)CC2)nc1 [TCMDC-134029] | 11.49 |
| Cc1ccc(CNC(=O)c2cc3c(=O)n4cccc(C)c4nc3n(CCN3CCOCC3)c2=N)cc1 [TCMDC-125405] | 11.13 |
| COc1ccc2nc(-c3cc(-c4ccc(NC(=O)CN5CCOCC5)cc4)cnc3N)[nH]c2c1 [TCMDC-135373] | 7.84 |
| Oc1ccc(CCNc2nc(NCc3ccccc3-c3ccccc3)nc(N3CCCNCC3)n2)cc1 [TCMDC-133386] | 28.34 |
| CC(C)c1sc(N2CCCCC2)nc1C(=O)Nc1ccc(F)cc1C(F)(F)F [TCMDC-134299] | -21.66 |
| Cc1cc(=O)c(-c2ccc(Oc3ccc(F)cc3)cc2)c(C)[nH]1 [TCMDC-137535] | 37.78 |
| Clc1cccc(CNC2CCN(CC3CCCCC3)CC2)c1 [TCMDC-141659] | 7.676 |
| CC(Cc1ccc(Oc2ccc(Cl)cc2)cc1)NCC(O)c1cccc(Cl)c1 (centres unmarked) [TCMDC-131511] | 4.056 |
| COc1ccc2nccc(N3CCN(CCNCc4ccc5c(n4)NC(=O)CS5)CC3)c2c1.Cl [TCMDC-141962] | 5.259 |
| CCN(CC)CCOc1ccc(C(O)(C#CC(O)(c2ccc(OCCN(CC)CC)cc2)c2ccc([N+](=O)[O-])cc2)c2ccc([N+](=O)[O-])cc2)cc1 (stereo not drawn) [TCMDC-137201] | 116.9 |
| C=CCn1c(=N)n(CC(O)c2ccc(Cl)c(Cl)c2)c2ccccc21 (centres unmarked) [TCMDC-125726] | 57.07 |
| Cc1cc(-c2ccc(CNC3CCN(C)CC3)cc2)ccc1S(=O)(=O)NCc1ccccc1 [TCMDC-132474] | 44.56 |
| Cc1cccc2[nH]c(-c3cccc(-c4ccc(NC(=O)c5cnc[nH]5)cc4)c3)nc12 [TCMDC-136937] | 92.2 |
| CCOc1cccc(C(=O)Nc2cccc(CN3CCCN(Cc4ccc(O)cc4)CC3)c2)c1 [TCMDC-141862] | 17.88 |
| NC(N)=NCCCN(Cc1ccccc1)c1ccccc1 [TCMDC-131836] | 40.87 |
| O=C(Cc1ccccc1)NC(Nc1ccc([N+](=O)[O-])cc1)C(Cl)(Cl)Cl (centres unmarked) [TCMDC-125789] | 52.36 |
| CC(C)N(C(=O)CSc1nc2cc(Cl)ccc2c(=O)n1Cc1ccccc1)C(C)C [TCMDC-123612] | 6.529 |
| CCCC(CNCc1cccc(C)c1)CNc1cc(=O)c2ccccc2[nH]1 (centres unmarked) [TCMDC-139435] | 10.27 |
| COc1cc(NC2=C(c3ccccc3)C(=O)c3ccccc32)ccn1 [TCMDC-135283] | 73.83 |
| COCCNCc1cccc(-c2ccc(CN(C(=O)NC3CCCCC3)C3CCN(Cc4ccccc4)CC3)cc2)c1 [TCMDC-140636] | 84.07 |
| COc1ccc(N2CCc3c(-c4cccc5cnccc45)cc(C)nc32)c(C)c1 [TCMDC-136362] | -0.3846 |
| O=C(Cn1c(CCc2cccc(F)c2F)nc(=O)c2ccccc21)N(Cc1ccc(-c2ccc(C(F)(F)F)cc2)cc1)C1CCN(C2CCOCC2)CC1 [TCMDC-136502] | 73.92 |
| COc1ccc2c(c1)CCN(CCN1CCC(CNC(=O)c3ccc(-c4ccc(C#N)cc4)cc3)CC1)C2 [TCMDC-138881] | -33.61 |

| Structure (SMILES) | % Inhibition [%] |
| --- | --- |
| CC(C)CNCc1cccc(-c2ccc(CN(C(=O)c3cccs3)C3CCN(Cc4ccccc4)CC3)cc2)c1 [TCMDC-140569] | 103.7 |
| COc1ccc(Nc2ncc(OC)c(Nc3ccccc3C(N)=O)n2)cc1N1CCN(C)CC1 [TCMDC-134149] | 9.949 |
| Cc1[nH]c(C)c(-c2ccc(-c3ccc(OC(F)(F)F)cc3)nc2)c(=O)c1Br [TCMDC-136016] | 67.89 |
| Cc1ccc(-c2ccc3c(c2)C=C(C(=O)NC2CCN(CCNC(=O)c4cccc(C(F)(F)F)c4)CC2)CCC3)cc1 [TCMDC-141948] | -9.898 |
| CC1CCC(NCc2c(O)ccc3ccccc23)CC1 (centres unmarked) [TCMDC-137602] | -21.28 |
| Cc1ccc(F)c(OCC2CCN(c3ccc(C(=O)NC4CC4)cn3)CC2)c1 [TCMDC-134037] | 41.12 |
| COc1ccc(-c2cccc(NC(=O)c3ccc(Cl)cc3)c2)cc1CN1CCCC1 [TCMDC-132604] | 46.68 |
| CC(NC(=O)c1ccc(O)c(-c2ccc(Cl)c(Cl)c2)c1)C(=O)NCCN1CCOCC1 (centres unmarked) [TCMDC-140849] | 3.738 |
| CCCC(CNC(=O)c1cc2c(Cl)cc(Cl)cc2[nH]1)CNc1cc(=O)c2ccccc2[nH]1 (centres unmarked) [TCMDC-140519] | -10.38 |
| O=C(Nc1cc(C(F)(F)F)cc(C(F)(F)F)c1)c1cccc([N+](=O)[O-])c1 [TCMDC-123503] | -13.95 |
| O=C(Nc1cccc(F)c1)NC1CCN(c2ccnc3cc(Cl)ccc23)C1 (centres unmarked) [TCMDC-133655] | -21.12 |
| CCc1c[nH]c2c(N3CCCCC3=O)cc(C(=O)N[C@@H](Cc3ccccc3)[C@H](O)CNCc3cccc(OC)c3)cc12 [TCMDC-134156] | 3.442 |
| CC(C)c1ccc(NC(=O)c2ccc(NCCCN(C)Cc3ccccc3)c([N+](=O)[O-])c2)cc1 [TCMDC-125687] | -12.67 |
| O=C(C=Cc1ccc(Cl)c(Cl)c1)NCCCCCN1CCC(CCNS(=O)(=O)c2ccc(Br)cc2)CC1 [TCMDC-139586] | 95.36 |
| CCCCNCCOc1ccc(-c2nc(-c3ccccc3)c(-c3ccccc3)[nH]2)cc1 [TCMDC-138053] | 74.26 |
| COc1ccc(CN2CCN(CCOC(c3ccc(F)cc3)c3ccc(F)cc3)CC2)c(O)c1 [TCMDC-135694] | 24.37 |
| CCCOc1cc2c(cc1OCCC)C(C=Cc1ccc(Cl)cc1Cl)=NC(C)C2.Cl (centres unmarked) [TCMDC-137448] | 86.79 |
| COc1ccc(Nc2nccc(N3CCC(NC(=O)c4cccc(NC(C)=O)c4)C3)n2)cc1 (centres unmarked) [TCMDC-133611] | -20.16 |
| CN1CC[C@@H](Oc2cc(Nc3nc(-c4ccc(C#N)cc4)cs3)ccc2Cl)C1 [TCMDC-136291] | 12.39 |
| COc1ccc2[nH]cc(C3CCN(CCC4CCN(C(=O)/C=C/c5ccc(Cl)c(Cl)c5)CC4)CC3)c2c1 [TCMDC-139658] | -35.62 |
| Oc1ccc(CN2CCC(NCc3cccc(C(F)(F)F)c3)CC2)cc1 [TCMDC-141655] | -19.37 |
| FC(F)(F)c1ccc2[nH]c(-c3cccc(-c4ccc(CNCC5CCCO5)cc4)c3)nc2c1.O=C(O)C(F)(F)F (centres unmarked) [TCMDC-133103] | -16.51 |
| CN1CCN(CC(=O)Nc2cccc(-c3ccc(-c4nc5cc(F)ccc5[nH]4)s3)c2)CC1 [TCMDC-136986] | 9.75 |

Reference: paper PMC4552634, “A New Set of Chemical Starting Points with Plasmodium falciparum Transmission-Blocking Potential for Antimalarial Drug Discovery” (PLoS ONE, 2015)
